Results on 40 compounds are retold here after PubChem BioAssay (EPA / NIEHS).

As usually defined, the AC50 is the concentration giving half of the maximal activity seen.

Activity calls are given as the source filed them. Rule for the calls: active = hit-call score of the fitted dose curve at least 0.9, where 1 is the maximum; inactive = score below 0.9.

Sequence of Cytochrome P450 2C19 (Homo sapiens) (P33261 whole entry, looked up): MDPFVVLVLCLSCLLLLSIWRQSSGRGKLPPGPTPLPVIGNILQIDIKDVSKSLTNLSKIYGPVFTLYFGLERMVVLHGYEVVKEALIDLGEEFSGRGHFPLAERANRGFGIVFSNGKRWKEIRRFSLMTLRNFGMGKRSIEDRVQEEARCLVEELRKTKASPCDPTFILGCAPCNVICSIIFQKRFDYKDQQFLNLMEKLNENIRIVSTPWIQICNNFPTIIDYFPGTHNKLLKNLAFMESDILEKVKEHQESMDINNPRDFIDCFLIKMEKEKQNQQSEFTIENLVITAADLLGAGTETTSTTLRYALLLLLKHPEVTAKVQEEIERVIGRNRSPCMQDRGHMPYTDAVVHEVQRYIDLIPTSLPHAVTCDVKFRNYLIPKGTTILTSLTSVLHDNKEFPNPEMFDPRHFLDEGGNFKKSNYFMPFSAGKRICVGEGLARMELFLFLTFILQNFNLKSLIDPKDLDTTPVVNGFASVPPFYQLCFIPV

Read-out in this assay: Cytochrome P450 2C19 (Homo sapiens) (UniProt P33261)
Nature of the assay: LTEA_HepaRG_CYP2C19: Life Technologies and Expression Analysis (LTEA) Assay for CYP2C19 using HepaRG (AID 2283482). The settings on record: mRNA level, 48 h; actives raise or lower the signal. On the procedure: LTEA_HepaRG is a cell based, multiplexed-readout assay that uses HepaRG, a human liver cell line, with measurements taken at 48 hours after chemical dosing on a 96-well plate.LTEA_HepaRG_CYP2C19 is one of 102 assay component(s) measured in the LTEA HepaRG cell culture assay. It is a marker of NR mediated metabolism.Data from the assay component LTEA_HepaRG_CYP2C19 was analyzed into 1 endpoint. This assay endpoint, LTEA_HepaRG_CYP2C19, was analyzed with bidirectional fitting relative to DMSO as the negative control and baseline of activity. Using a type of inducible reporter, measures of mRNA induction for gain or loss-of-signal activity can be used to understand regulation of transcription factor activity. To generalize the intended target to other relatable targets, this assay endpoint is annotated to the cyp intended target family, where the subfamily is xenobiotic metabolism.
A total of 1060 chemcials from the ToxCast library were tested in eight-point concentration-response experiments. Cell culture and cytotoxicity assays were conducted at Thermo Fisher Scientific's Custom Services facility (Madison, WI). A single lot of human HepaRG cells (Thermo Fisher Scientific, Frederick, MD) was used for the cell culture experiments. 96-well format collagen type I coated plates of human HepaRG cells were prepared using established methods. Briefly, cryopreserved HepaRG cells were thawed, plated at a density of approximately 100,000 cells/well in HepaRG Thaw, Plate, and General Purpose media (HPRG770, Thermo Fisher Scientific), and incubated for 48 hours. 0.5% DMSO was selected as vehicle control to balance the requisite need of DMSO in HepaRG cultures to maintain differentiation (for example, baseline metabolism, proportions of hepatocytes vs. cholangiocytes), while enabling further hepatic receptor pathway activation (for example, PXR and CAR) in response to chemical exposure. 48 hours after plating, the culture medium was replaced with HepaRG Serum-Free Incudtion Media. Cells were exposed to each test chemical in duplicate and maintained in CO2 incubators for another 48 hours. Chemical plates were thawed to room temperature and 200x concentrations of treatment groups were prepared. 8-point conentration-reponse curves were made with the highest exposure at 100 uM, followed by half-log dilutions, all in 0.5% DMSO. Each test plate contained variouse controls, induction positive controls (1mM phenobarbital), cytotoxicity positive controls ([…] aflatoxin B1), vehicle controls (0.5% DMSO), and total lysis controls (0.5% DMSO). Cell morphology images were taken using an Essen IncuCyte FLR automated microscope, with six 96-well plates imaged in about 24 minutes. Images were captured and exported and JPEG files. Spent culture media was transfered to black-well plates for the LDH assay, and remaining media was sorted at -80 C for later use. Cells were treated with RLT buffer and frozen until shipped for gene expression analysis. Total RNA was isolated from the cell suspension in 75 uL of Buffer RLT (Qiagen, Germantown, MD 20874) by Quintiles/Expression Analysis (Durham, NC) using a custom isolation procedure. Total RNA from each plate well was transferred to a preamplification plate. Fluidigm's 96.96 Dynamic ArrayTM (Fluidigm, Amsterdam, the Netherlands) technology was used for gene expression analyses by quantitative reverse transcription polymerase chain reaction (qRT-PCR, performed by Quintiles/Expression Analysis, Durham, NC)89. Standard TaqManTM Assays (Applied Biosystems/ThermoFisher Scientific, Foster City, CA) were used to assess the expression of 93 genes selected based on their selectivity and sensitivity to important hepatic receptors known to be modulated by environmental chemicals; importance in human hepatocyte functionality; and hepatotoxicity. […]
Take `ClC(Cl)c1ccccc1`: the compound was classed as inactive.
Still for that read-out and setting: then `Nc1ccc(Cl)cc1`, with “inactive”.
As for `CCCCN(CCCC)SN(C)C(=O)Oc1cccc2c1OC(C)(C)C2`, the AC50 was 16.7 µM (active).
With `ClC1=C(Cl)C2(Cl)C3C(Cl)C(Cl)CC3C1(Cl)C2(Cl)Cl` (stereo not given), the concentration at half-maximal activity (AC50) was 2.42 µM (active).
`CC(C)(C)OOC(C)(C)C`: the outcome was inactive.
The same measure, in the same setting: as for `Cc1ccc([N+](=O)[O-])cc1C`, the entry is “inactive”.
As for `O=C(O)C1C(C(=O)O)C2(Cl)C(Cl)=C(Cl)C1(Cl)C2(Cl)Cl` (stereo not given), the outcome was inactive.
Still for that read-out and setting: then `O=[N+]([O-])c1ccccc1`, with “inactive”.
For `CCCCCCCc1ccc(O)cc1`, the compound was classed as inactive.
With `CCC1(c2ccccc2)C(=O)N=C(O)NC1=O` (stereo not given), the AC50 was 63.6 µM (active).
Turning to `CCCCN(CCCC)N=O`, the compound was called inactive.
As for `CCOC(=O)c1ccccc1C(=O)OCC`, the result was inactive.
On the same count and under the same terms, then `CCN(CC)c1ccccc1`, with “inactive”.
In the case of `CCOP(=S)(OCC)SCSCC`, the concentration at half-maximal activity (AC50) is 11.2 µM (active).
Consider `c1ccc(OP(Oc2ccccc2)Oc2ccccc2)cc1`, for which the result was inactive.
Consider `O=C(O)C(Cl)Cl`, for which the outcome was inactive.
Still for that read-out and setting: then `CN(C)C(=O)Cl`, with “inactive”.
For the compound `Nc1cc2c3c(c1)C(c1ccccc1)=N[C@@H](NC(=O)c1cccnc1)C(=O)N3CC2`, the AC50 was 9.8 µM (active).
With `CCC(C)(C)c1ccc(O)cc1`, the compound was called inactive.
Turning to `CC(Cl)(Cl)C(=O)O`, the call was inactive.
In the case of `O=P(Oc1ccccc1)(Oc1ccccc1)Oc1ccccc1`, the AC50 was 2.95 µM (active).
Consider `c1cc2c3c(cccc3c1)CC2`, for which the result was inactive.
Same read-out and setting: as for `CSC(C)(C)C=NO`, the entry is “inactive”.
As for `Cc1cccc(N)c1`, the outcome was inactive.
On the same count and under the same terms, then `OCC1CO1` (stereo not given), with “inactive”.
As for `CCNc1nc(Cl)nc(NC(C)(C)C)n1`, the half-maximal activity concentration (AC50) is 2.46 µM (active).
As to `CCCCc1ccccc1`, the call was inactive.
With `CCOS(=O)(=O)OCC`, the call was inactive.
The same measure, in the same setting: as for `O=[N+]([O-])c1ccc(Cl)c(Cl)c1`, the entry is “inactive”; as for `[N-]=[N+]=[N-]`, “inactive”.
For the compound `ClC(Cl)(Cl)c1ccccc1`, the compound was called inactive.
As for `Nc1ccc2ccccc2c1`, the AC50 is 26.7 µM (active).
Regarding `Cc1ccc(N)cc1N`, the compound was classed as inactive.
On to `c1nc[nH]n1`, for which the call was inactive.
On to `CC(Cc1ccc(OCC(=O)O)cc1)NCC(O)c1csc(C(F)(F)F)n1` (stereo not given), for which the compound was classed as inactive.
Take `O=P1(N(CCCl)CCCl)NCCCO1` (stereo not given): the compound was classed as inactive.
In the case of `CCCN(CCC)c1c([N+](=O)[O-])cc(C(C)C)cc1[N+](=O)[O-]`, the AC50 is 9.77 µM (active).
For the compound `COCCOCCO`, the half-maximal activity concentration (AC50) was 2.31 µM (active).
As for `c1ccc2c(c1)Nc1ccccc1S2`, the concentration at half-maximal activity (AC50) was 50 µM (active).
As for `CCOc1ccc(C(C)(C)COCc2cccc(Oc3ccccc3)c2)cc1`, the AC50 was 4.25 µM (active).
